In PubChem BioAssay (Tox21):
Results filed as inconclusive are left out. Active and inactive are the calls of the source. Unless noted, calls come from the whole dose curve; as a rule, active = well fitted curve in the direction sought with a large enough effect in the repeat runs; inconclusive = weak or mixed curves; inactive = no such curve, though single readings can be large; an effect the other way counts as inactive or inconclusive.

What was measured:
[1] = molecular target: Thyrotropin receptor (Homo sapiens) (UniProt P16473); test: qHTS assay to identify small molecule antagonists of the thyroid stimulating hormone receptor (TSHR) signaling pathway (AID 1259385; calls by dose curve; note: nearly all actives have a fitted effect of over 20% in size)
Chain of Thyrotropin receptor (Homo sapiens) (P16473 whole entry, looked up): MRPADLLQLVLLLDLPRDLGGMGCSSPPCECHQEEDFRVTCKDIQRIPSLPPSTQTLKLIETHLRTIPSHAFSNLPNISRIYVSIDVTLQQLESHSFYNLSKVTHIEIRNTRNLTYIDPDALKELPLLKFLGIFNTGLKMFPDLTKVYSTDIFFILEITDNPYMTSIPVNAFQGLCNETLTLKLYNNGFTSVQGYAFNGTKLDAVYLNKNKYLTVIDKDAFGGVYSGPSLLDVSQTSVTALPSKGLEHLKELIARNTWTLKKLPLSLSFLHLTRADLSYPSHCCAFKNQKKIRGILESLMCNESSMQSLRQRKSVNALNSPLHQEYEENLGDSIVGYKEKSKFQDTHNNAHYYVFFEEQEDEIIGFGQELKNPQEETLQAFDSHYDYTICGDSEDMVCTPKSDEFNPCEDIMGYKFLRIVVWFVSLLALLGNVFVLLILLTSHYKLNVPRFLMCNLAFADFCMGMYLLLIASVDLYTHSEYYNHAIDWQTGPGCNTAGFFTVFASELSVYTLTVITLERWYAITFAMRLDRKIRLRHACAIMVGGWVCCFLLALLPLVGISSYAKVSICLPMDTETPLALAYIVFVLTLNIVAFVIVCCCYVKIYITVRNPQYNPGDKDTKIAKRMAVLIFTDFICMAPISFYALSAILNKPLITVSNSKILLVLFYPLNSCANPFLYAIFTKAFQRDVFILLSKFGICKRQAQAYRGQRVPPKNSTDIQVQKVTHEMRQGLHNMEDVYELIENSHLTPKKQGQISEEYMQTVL
How it was run: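 TSHR-HEK293 cells (800/well) plated 18 h, then compounds with Ro20-1724 and TSH at 1.5 ng/mL final, 30 min at room temperature. cAMP quantified by HTRF (cAMP-d2/anti-cAMP-cryptate, 1 h); 15 concentrations in triplicate.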

[2] = molecular target: Progesterone receptor (Homo sapiens) (UniProt P06401); test: qHTS assay to identify small molecule agonists of the progesterone receptor (PR) signaling pathway (AID 1346784; calls by dose curve; note: nearly all actives have a fitted effect of over 30% in size)
Chain of Progesterone receptor (Homo sapiens) (P06401 whole entry, looked up): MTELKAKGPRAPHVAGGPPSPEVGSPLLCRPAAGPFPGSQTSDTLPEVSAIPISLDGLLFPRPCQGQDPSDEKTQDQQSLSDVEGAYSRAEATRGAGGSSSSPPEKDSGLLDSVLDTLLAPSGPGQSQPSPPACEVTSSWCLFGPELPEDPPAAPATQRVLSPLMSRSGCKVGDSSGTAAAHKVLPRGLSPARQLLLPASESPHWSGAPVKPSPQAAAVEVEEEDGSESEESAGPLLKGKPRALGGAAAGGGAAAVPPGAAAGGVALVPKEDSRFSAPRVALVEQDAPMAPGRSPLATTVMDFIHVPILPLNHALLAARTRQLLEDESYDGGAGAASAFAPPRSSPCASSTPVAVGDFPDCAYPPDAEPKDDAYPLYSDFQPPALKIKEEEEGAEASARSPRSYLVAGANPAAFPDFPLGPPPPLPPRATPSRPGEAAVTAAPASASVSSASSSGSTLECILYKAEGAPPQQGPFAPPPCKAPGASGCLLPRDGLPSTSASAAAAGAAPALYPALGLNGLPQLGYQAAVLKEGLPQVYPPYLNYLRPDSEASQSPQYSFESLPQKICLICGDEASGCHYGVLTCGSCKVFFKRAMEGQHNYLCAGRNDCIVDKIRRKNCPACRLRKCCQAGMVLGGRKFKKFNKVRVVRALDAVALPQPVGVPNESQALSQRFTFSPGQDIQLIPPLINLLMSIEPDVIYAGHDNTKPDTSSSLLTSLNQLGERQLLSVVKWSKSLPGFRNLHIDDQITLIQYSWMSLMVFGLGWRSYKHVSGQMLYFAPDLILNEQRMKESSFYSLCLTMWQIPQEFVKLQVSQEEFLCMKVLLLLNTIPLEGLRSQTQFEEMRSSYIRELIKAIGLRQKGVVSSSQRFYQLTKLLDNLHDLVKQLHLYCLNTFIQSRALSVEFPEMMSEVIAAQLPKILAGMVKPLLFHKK
How it was run: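 The screen uses PR-UAS-bla HEK 293T cells in charcoal-stripped serum (2%). Compounds are applied for 16 hr at 37C after a 6 hr pre-incubation, and reporter activity is detected with a FRET beta-lactamase substrate after 2 hr at room temperature.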

[3] = molecular target: Progesterone receptor (Homo sapiens) (UniProt P06401); test: qHTS assay to identify small molecule antagonists of the progesterone receptor (PR) signaling pathway (AID 1346795; active = well fitted inhibition curve with a large enough effect in the signal ratio in the repeat runs, not every such curve was filed as active; the % refers to the signal ratio)
How it was run: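 After 6 hr plating at 37C in 2% stripped-serum medium, PR-UAS-bla HEK293T cells got compounds, then 1 nM R5020. Sixteen hours later, LiveBLAzer substrate was applied for 2 hr at room temperature and fluorescence was recorded.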

[4] = qHTS assay to identify small molecule antagonists of the progesterone receptor (PR) signaling pathway - cell viability counter screen (AID 1346798); note: series mostly up to about 92 µM; nearly all actives have a fitted effect of over 50% in size
How it was run: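 Viability was determined by ATP-based luminescence (CellTiter-Glo) in PR-UAS-bla HEK293T cells cultured in 2% charcoal-stripped serum and incubated 16 hr with compounds under R5020 stimulation.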

[5] = qHTS assay to identify small molecule agonists of the progesterone receptor (PR) signaling pathway - cell viability counter screen (AID 1346799; calls by dose curve; note: nearly all actives have a fitted effect of over 45% in size)
How it was run: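 Viability was scored by ATP luminescence (CellTiter-Glo, 30 min, room temperature) in the same wells used for the reporter readout, after 16 hr compound exposure of PR-UAS-bla HEK293T cells.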

[6] = qHTS assay to identify small molecule antagonists of the TGF-beta/Smad signaling pathway - cell viability counter screen (AID 1346824); note: nearly all actives have a fitted effect of over 50% in size
How it was run: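 SBE-bla HEK 293T cells, incubated overnight, then compound plus 0.25 ng/mL TGF-beta1 (stock added) for 5 hr at 37 C. Viability was read in the same wells by CellTiter-Glo luminescence after 30 min at room temperature.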

[7] = qHTS assay to identify small molecule agonists of the TGF-beta/Smad signaling pathway - cell viability counter screen (AID 1346829); note: top concentration of the series differs between compounds; nearly all actives have a fitted effect of over 45% in size
How it was run: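 CellTiter-Glo luminescence readout; SBE-bla HEK 293T cells, overnight plating, compound 5 hr at 37 C/5% CO2, then bla substrate 2 hr RT, then CellTiter-Glo 30 min RT.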

[8] = qHTS assay to identify small molecule agonists of the TGF-beta/Smad signaling pathway (AID 1346859; active = well fitted activation curve with a large enough effect in the signal ratio in the repeat runs, not every such curve was filed as active; the % refers to the signal ratio; note: series mostly up to about 77 µM)
How it was run: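 Dual-wavelength fluorescence (460/530 nm emission) quantified beta-lactamase expression under the Smad binding element in HEK 293T cells following 5 hr compound treatment at 37 C.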

[9] = Human pregnane X receptor (PXR) small molecule agonists, qHTS cell viability counter screen (AID 1346977); note: nearly all actives have a fitted effect of over 50% in size
How it was run: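 HepG2 cells stably carrying the PXR-Luc reporter are cultured with 5% charcoal-stripped FBS and treated with compounds for 24hr. CellTiter-Fluor is added at 23hr and fluorescence is read after 1hr.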

[10] = Caspase-3/7 induction in HepG2 cells by small molecules, qHTS assay (AID 1346978); note: nearly all actives have a fitted effect of over 15% in size
How it was run: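 Wild-type HepG2 cells, 2,000/well, settled 5 hr at 37 C and 5% CO2, then compound-treated for 17 hr; caspase-3/7 activity read by luminescent Caspase-Glo 3/7 after 30 min at room temperature.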

[11] = Caspase-3/7 induction in CHO-K1 cells by small molecules, qHTS cell viability counter screen (AID 1346979); note: nearly all actives have a fitted effect of over 35% in size
How it was run: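 Seeding: 1,500 CHO-K1 cells/well. Rest: 5hr, 37C. Treatment: compounds in DMSO, 16hr. Read: CellTiter-Fluor, 1hr, fluorescence.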

[12] = Caspase-3/7 induction in CHO-K1 cells by small molecules, qHTS assay (AID 1346980); note: nearly all actives have a fitted effect of over 15% in size
How it was run: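 Wild-type CHO-K1 cells exposed to compounds for 17hr at 37 C, 5% CO2. Caspase-3/7 activity then measured by Caspase-Glo 3/7 luminescence after 30min at room temperature.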

[13] = Caspase-3/7 induction in HepG2 cells by small molecules, qHTS cell viability counter screen (AID 1346981); note: series mostly up to about 92 µM; nearly all actives have a fitted effect of over 30% in size
How it was run: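 Cell viability is measured as a cytotoxicity counter screen alongside the Caspase-Glo 3/7 readout in identical wells. Wild-type HepG2 cells are treated with test compounds for 16 hr at 37 C before CellTiter-Fluor addition and a 1-hr incubation.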

[14] = molecular target: Nuclear receptor subfamily 1 group I member 2 (Homo sapiens) (UniProt O75469); test: Human pregnane X receptor (PXR) small molecule agonists, qHTS assay (AID 1346982); note: nearly all actives have a fitted effect of over 35% in size
Chain of Nuclear receptor subfamily 1 group I member 2 (Homo sapiens) (O75469 whole entry, looked up): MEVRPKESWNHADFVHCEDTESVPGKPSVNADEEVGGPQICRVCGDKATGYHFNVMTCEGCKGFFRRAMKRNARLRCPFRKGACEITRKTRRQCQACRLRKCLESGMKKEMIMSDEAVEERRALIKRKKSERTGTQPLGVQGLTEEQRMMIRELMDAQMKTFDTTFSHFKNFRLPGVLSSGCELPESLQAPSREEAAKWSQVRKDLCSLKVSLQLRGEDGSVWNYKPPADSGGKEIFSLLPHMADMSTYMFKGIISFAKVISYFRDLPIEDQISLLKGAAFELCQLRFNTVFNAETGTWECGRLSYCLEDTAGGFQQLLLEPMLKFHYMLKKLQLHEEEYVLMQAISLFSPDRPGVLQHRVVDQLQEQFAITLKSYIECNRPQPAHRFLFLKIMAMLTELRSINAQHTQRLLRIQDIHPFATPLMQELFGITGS
How it was run: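 Cells: HepG2 stably carrying PXR-Luc. Medium held 5% charcoal-stripped FBS. Compounds in DMSO added after 5 hr plating, incubated 24 hr, then luminescence quantified with ONE-Glo.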

[15] = molecular target: Nuclear receptor subfamily 1 group I member 2 (Homo sapiens) (UniProt O75469); test: CYP3A4 induction through human pregnane X receptor (PXR) by small molecules, qHTS assay (AID 1346984); note: nearly all actives have a fitted effect of over 40% in size
How it was run: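 Quantitative HTS in DPX-2 cells, i.e. HepG2 transfected with PXR response element and CYP3A4-promoter luciferase. Compounds in DMSO incubated 24hr at 37C; then P450-Glo CYP3A4 substrate, 3uM final, 3hr; One-Glo luminescence.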

[16] = molecular target: Thyrotropin-releasing hormone receptor (Homo sapiens) (UniProt P34981); test: qHTS assay to identify small molecule antagonists of the thyrotropin-releasing hormone receptor (TRHR) signaling pathway (AID 1346877; active = well fitted inhibition curve with a large enough effect in the repeat runs, not every such curve was filed as active; note: series mostly up to about 51 µM)
Chain of Thyrotropin-releasing hormone receptor (Homo sapiens) (P34981 whole entry, looked up): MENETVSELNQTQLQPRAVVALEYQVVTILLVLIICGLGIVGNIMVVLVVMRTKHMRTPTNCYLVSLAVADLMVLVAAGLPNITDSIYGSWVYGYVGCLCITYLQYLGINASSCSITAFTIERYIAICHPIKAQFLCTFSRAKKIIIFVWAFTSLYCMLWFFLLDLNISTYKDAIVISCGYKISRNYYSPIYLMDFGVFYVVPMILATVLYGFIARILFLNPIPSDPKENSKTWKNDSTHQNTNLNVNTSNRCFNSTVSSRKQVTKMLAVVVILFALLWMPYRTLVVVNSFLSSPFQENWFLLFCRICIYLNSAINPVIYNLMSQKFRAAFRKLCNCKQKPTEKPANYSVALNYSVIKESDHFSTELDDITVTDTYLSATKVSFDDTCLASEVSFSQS
How it was run: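 Antagonism is measured as suppression of the calcium response to 1 nM TRH in TRHR-HEK293 cells that have been dye-loaded for 2 h at 37 °C after overnight plating. Each compound is tested at 15 concentrations in triplicate.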

[17] = molecular target: Thyrotropin-releasing hormone receptor (Homo sapiens) (UniProt P34981); test: qHTS assay to identify small molecule agonists of the thyrotropin-releasing hormone receptor (TRHR) signaling pathway (AID 1346891; calls by dose curve;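 note: HEK293 cells expressing TRHR with calcium dye readout; series mostly up to about 58 µM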)
How it was run: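 Kinetic fluorescence (3 min, 1 s intervals) reported intracellular calcium after compound transfer onto TRHR-Hek293 cells pre-loaded with dye for 2 h at 37 °C.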

[18] = qHTS assay to identify small molecule agonists of the estrogen receptor alpha (ER-alpha) signaling pathway in the presence of an antagonist - cell viability counter screen (AID 1259386);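 note: series mostly up to about 92 µM; cells exposed to compounds for 22 h at 37 °C before the viability read; nearly all actives have a fitted effect of over 30% in size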
How it was run: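 Cytotoxicity was measured in parallel with the ERE-luciferase agonist screen, in the same wells. The cells were VM7Luc4E2, which endogenously express ER-alpha, and treatment was with compounds plus 10.0nM ICI-182,780 for 22hr.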

[19] = molecular target: Nuclear receptor subfamily 1 group I member 2 (Rattus norvegicus) (UniProt Q9R1A7); test: Rat pregnane X receptor (rPXR) activation by small molecules, qHTS assay (AID 1346983); conditions: rPXR luciferase reporter cells, One-Glo luminescence, 24 h; max activation: hits give high values; note: nearly all actives have a fitted effect of over 20% in size
Chain of Nuclear receptor subfamily 1 group I member 2 (Rattus norvegicus) (Q9R1A7 whole entry, looked up): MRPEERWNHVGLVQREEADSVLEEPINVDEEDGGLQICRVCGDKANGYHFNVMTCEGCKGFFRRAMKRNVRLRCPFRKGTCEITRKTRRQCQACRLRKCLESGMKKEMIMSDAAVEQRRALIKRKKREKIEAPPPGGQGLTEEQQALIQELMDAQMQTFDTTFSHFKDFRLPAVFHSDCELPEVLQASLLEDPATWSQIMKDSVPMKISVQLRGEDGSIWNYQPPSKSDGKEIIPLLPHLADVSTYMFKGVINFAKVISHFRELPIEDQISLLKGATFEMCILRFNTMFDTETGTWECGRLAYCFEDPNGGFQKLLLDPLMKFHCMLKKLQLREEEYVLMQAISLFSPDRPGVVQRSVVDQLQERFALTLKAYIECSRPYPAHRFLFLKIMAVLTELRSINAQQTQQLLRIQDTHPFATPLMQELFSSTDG
How it was run: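 Cell-based rPXR activation assay: rPXR cells, 2,000 per well, rested 5hr at 37 C, then exposed to compounds in DMSO for 24 hr at 37 C. Luciferase activity read by One-Glo luminescence after 30 min at room temperature.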
% is set by controls: 0 for no effect and ±100 for the full control effect.

C[C@H](O)C(=O)Nc1c(I)c(C(=O)NC(CO)CO)c(I)c(C(=O)NC(CO)CO)c1I
inactive: Potency [1] | Potency [2] | Potency [3] | Potency [4] | Potency [5] | outcome [6] | outcome [7] | outcome [8] | Potency [9] | outcome [10] | Potency [11] | outcome [12] | outcome [13] | Potency [14] | Potency [15]

CC(C)(C)OC(=O)N1C[C@@H](F)C[C@H]1C(=O)O
inactive: Potency [1] | Potency [2] | Potency [3] | Potency [4] | outcome [6] | outcome [7] | outcome [8] | outcome [16] | outcome [17] | Potency [9] | outcome [10] | Potency [11] | outcome [12] | outcome [13] | Potency [14]

CC(=O)NC(Cc1ccccc1)C(=O)O (centres undefined)
inactive: Potency [1] | outcome [18] | Potency [2] | outcome [7] | outcome [8] | outcome [16] | outcome [17] | Potency [9] | outcome [10] | Potency [11] | outcome [12] | outcome [13] | Potency [14]

Cc1onc(-c2ccccc2)c1-c1ccc(S(N)(=O)=O)cc1
inactive: Potency [1] | outcome [18] | Potency [2] | outcome [6] | outcome [7] | outcome [8] | outcome [16] | outcome [17] | Potency [9] | outcome [10] | Potency [11] | outcome [12] | outcome [13] | max activation [19] -3.92%

CC12CCC(CC1=O)C2(C)C (centres undefined)
inactive: Potency [1] | Potency [2] | Potency [3] | Potency [4] | Potency [5] | outcome [6] | outcome [7] | outcome [8] | outcome [16] | outcome [17] | Potency [9] | outcome [10] | Potency [11] | outcome [12] | outcome [13] | Potency [14]

O=c1[nH]c2ccccc2c(=O)n1CCCl
inactive: Potency [1] | outcome [18] | Potency [2] | Potency [5] | outcome [6] | outcome [7] | outcome [8] | outcome [16] | outcome [17] | Potency [9] | outcome [10] | Potency [11] | outcome [12] | outcome [13] | Potency [14]

CCCCC1CCCCC(=O)O1 (centres undefined)
inactive: outcome [18] | Potency [2] | Potency [3] | Potency [4] | Potency [5] | outcome [6] | outcome [7] | outcome [8] | outcome [16] | outcome [17] | Potency [9] | outcome [10] | Potency [11] | outcome [12] | outcome [13] | Potency [14]

Nc1nc(F)nc2c1ncn2[C@@H]1O[C@H](CO)[C@@H](O)[C@@H]1O
inactive: Potency [1] | Potency [2] | Potency [3] | Potency [4] | outcome [6] | outcome [7] | outcome [8] | Potency [9] | outcome [10] | Potency [11] | outcome [12] | outcome [13] | Potency [14] | max activation [19] -2.35% | Potency [15]
